Activity calls are given as the source filed them.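 Rule for the calls: active = inhibition above the hit cutoff set in the earlier primary screen (cut at about 27% in these data); inactive = the rest.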

As usually defined, the inhibition is the change of the read-out against control, counted positive when it falls.

For the assay, the target named is Protein phosphatase methylesterase 1 (Homo sapiens) (UniProt Q9Y570). Description: human PME-1 methylesterase inhibition confirmation – biochemical, fluorescence polarization, FP-Rh probe, triplicate (AID 2171).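 Note: 0% = enzyme with DMSO and 100% = wells lacking PME-1.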 To be noted: recombinant PME-1, FP-Rh probe fluorescence polarization; at 5.9 µM; stronger effect = higher value. On the technique in general: Fluorescence polarisation rises when a labelled molecule tumbles more slowly, as on binding a larger partner.
Chain of Protein phosphatase methylesterase 1 (Homo sapiens) (Q9Y570 whole entry, looked up): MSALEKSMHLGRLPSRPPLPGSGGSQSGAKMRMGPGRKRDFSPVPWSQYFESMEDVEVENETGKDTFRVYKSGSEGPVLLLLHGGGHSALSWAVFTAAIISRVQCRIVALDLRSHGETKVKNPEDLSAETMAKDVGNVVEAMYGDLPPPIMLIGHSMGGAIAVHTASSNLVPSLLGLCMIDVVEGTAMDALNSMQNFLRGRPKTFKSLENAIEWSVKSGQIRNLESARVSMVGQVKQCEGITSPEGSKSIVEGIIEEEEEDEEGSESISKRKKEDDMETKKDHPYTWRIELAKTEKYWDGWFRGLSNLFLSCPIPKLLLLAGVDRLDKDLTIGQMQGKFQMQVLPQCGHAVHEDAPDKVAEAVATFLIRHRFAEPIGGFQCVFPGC
Regarding `COc1cc(C(=O)Nc2c(C(=O)O)[nH]c3ccc(Br)cc23)cc(OC)c1OC`, the inhibition is 23.4% (inactive).

Turning to `COc1cc2c(c(OC)c1OC)-c1ccc(NC(=O)c3ccc(F)cc3)c(=O)cc1[C@@H](NC(C)=O)CC2`, the inhibition was 0.65% (inactive). Take `CCC(=O)NC(c1ccccc1Cl)c1c(O)ccc2ccccc12` (stereo unspecified): the inhibition was 53.2% (active). The result for `Cc1ccc(C(=O)N/N=C/c2ccc(-c3ccc(Br)cc3[N+](=O)[O-])o2)o1` reads 33.1% (active); that for `Cc1ccc(Nc2nnc(SCC(=O)c3ccc(O)cc3O)s2)cc1`, 40.8% (active). With `Oc1ccc(Br)cc1-c1nc2cnccn2c1NC1CCCC1` the figure was 21.4% (inactive); with `Nc1cc(N)cc(-c2nc3ccccc3[nH]2)c1`, 3.51% (inactive). The result for `Cc1cc(-c2ccccc2)nc(N/N=C/c2ccc(O)cc2O)n1` reads 70.4% (active); that for `COc1cc2c(cc1NC(=O)Nc1cccc(C)c1)oc1ccccc12`, 12.2% (inactive); that for `COc1cc(N=Nc2cccc(S(N)(=O)=O)c2)c2ccccc2c1N`, 33.1% (active).

For `COc1ccc(N=Nc2nc3ccc(Br)cc3n2C)cc1`, the inhibition was 29.7% (active). The result for `CCC(C)Nc1nc(N)c([N+](=O)[O-])c(Nc2cc(OC)ccc2OC)n1` (stereo unspecified) reads 34.5% (active); that for `CCCn1nc([N+](=O)[O-])c(C(C#N)c2nc3ccccc3o2)c(Cl)c1=O` (stereo unspecified), 36.5% (active); that for `Cc1cccc2c(N=O)c(O)[nH]c12`, 54.3% (active). The result for `O=C(N/N=C/c1cc(Cl)c(O)c(Cl)c1)c1cc2c(ccc3ccccc32)o1` reads 38.5% (active).

In the case of `O=C(NNc1c2ccccc2nc2ccccc12)c1ccccc1O`, the inhibition was 65.5% (active).
